An excerpt weighted towards active compounds, which were near 5.9% of everything screened.
RORg inh: qHTS for inhibitors of ROR gamma transcriptional activity; Nuclear receptor ROR-gamma (Mus musculus), P51450; Drosophila S2 Gal4-RORgamma UAS-luciferase reporter, 20 h; Potency, µM (highest dose often 53.6 µM), inactives show top-dose activity change, negative = inhibition, most hits filed as inhibitors; hit rate 5.4% among 310,000; AID 2551, 2010; also: % is scaled to controls: 0 for no effect and ±100 for the full control effect; nearly all actives have a fitted effect of over 60% in size
Target sequence (P51450 whole entry, looked up, the tested form may be a part): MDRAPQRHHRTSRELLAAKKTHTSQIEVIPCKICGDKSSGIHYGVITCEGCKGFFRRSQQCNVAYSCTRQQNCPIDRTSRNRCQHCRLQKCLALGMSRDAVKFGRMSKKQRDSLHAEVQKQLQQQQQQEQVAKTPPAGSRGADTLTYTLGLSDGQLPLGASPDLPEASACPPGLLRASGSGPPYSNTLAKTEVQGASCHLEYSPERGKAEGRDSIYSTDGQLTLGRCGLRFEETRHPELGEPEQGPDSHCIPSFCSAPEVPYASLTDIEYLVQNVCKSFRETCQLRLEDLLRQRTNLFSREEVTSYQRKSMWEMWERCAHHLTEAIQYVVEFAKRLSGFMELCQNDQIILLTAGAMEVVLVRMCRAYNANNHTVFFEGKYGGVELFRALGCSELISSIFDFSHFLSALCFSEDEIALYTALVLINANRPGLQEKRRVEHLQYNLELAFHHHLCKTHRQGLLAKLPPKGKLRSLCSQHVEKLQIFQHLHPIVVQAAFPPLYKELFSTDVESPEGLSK
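Drosophila S2 cells stably expressing Gal4-DBD/mouse RORγ fusion under metallothionein promoter plus UAS-luciferase; compound 1 h, then 700 uM CuSO4 induction for 20 h at ambient temperature; inhibition read as reduced luminescence.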
HEK293 tox: qHTS of GLP-1 Receptor Inverse Agonists: Cytotox Screen. HEK293 cAMP-luciferase reporter cells, luminescence, 24 h. Potency, µM (doses to about 38.3 µM), for the others: top-dose activity change, negative = inhibition, usual class: inhibitors. hit rate 0.13% among 410,000;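 also: loss of luciferase light is scored as toxicity; % is scaled to controls: 0 for no effect and ±100 for the full control effect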
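Seeding density was 200 cells/uL; after overnight-length (12 h) culture, 23 nL compounds went on for 24 h at 37 °C. Readout used a luciferase detection reagent, luminescence taken after 12 min at room temperature.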
GLP1R inv ag: qHTS of GLP-1 Receptor Inverse Agonists (Inhibition Mode); Glucagon-like peptide 1 receptor (Homo sapiens), P43220; AID 624417, 2012; hit rate 1.6% among 410,000; Potency, µM (titrated, usually from 38.3 µM), for inactives: at the top dose activity change, negative = inhibition, actives largely listed as inhibitors; HEK293 GLP-1R CRE-luciferase, luminescence, 24 h; GLP-1R form is constitutively active; also: % is scaled to controls: 0 for no effect and ±100 for the full control effect; nearly all actives have a fitted effect of over 55% in size
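Cells are plated, allowed 12 hours at 37 deg C, then treated with compounds for 24 hr before luciferase detection reagent is added and luminescence is read after 12 min at room temperature. The HEK293 line carries constitutively active GLP-1R with a cAMP-responsive reporter.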
GLP-1R agonist: qHTS of GLP-1 Receptor Agonists. Glucagon-like peptide 1 receptor (Homo sapiens), P43220. HEK293 GLP-1R CRE-luciferase, luminescence, 4-6 h; cells express a hypersensitive GLP-1R form. Potency, µM (highest dose often 45.6 µM), inactives show at the top dose activation, most hits filed as activators. hit rate 0.007% among 380,000; also: % of control where 0% means no effect
Gal4-VP16 FLuc: VP16 counterscreen qHTS for inhibitors of ROR gamma transcriptional activity; Drosophila S2 Gal4-VP16 UAS-luciferase, luminescence, 20 h; Potency, µM (top dose mostly 53.6 µM), for inactives: at the top dose activity, negative = inhibition, usual class: inhibitors; hit rate 3.5% among 310,000;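 also: Gal4-VP16 expression switched on by copper sulfate through the metallothionein promoter; % is scaled to controls: 0 for no effect and ±100 for the full control effect; nearly all actives have a fitted effect of over 50% in size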
* marks the source's active call; other numbers are inactive results; ? = inconclusive; . = not tested or not shown; [ ] = dose if it differs, or a comment. Calls follow the shape of the dose curve; as a rule, active = well fitted curve in the direction sought with a large enough effect; inconclusive = small, poorly fitted or top-dose-only effect, or another doubt; inactive = no such curve, though single readings can be large; an effect the other way counts as inactive or inconclusive. Potency is read from the fitted curve at half-maximal effect.

SMILES | RORg inh | HEK293 tox | GLP1R inv ag | GLP-1R agonist | Gal4-VP16 FLuc
O=C(Nc1nnc(-c2ccccc2)o1)c1cccc(N2C(=O)CCC2=O)c1 | 2.51µM* | -13.4% | 14.5% | -0.7% | 4.47µM*
CCN1C(=O)c2ccccc2Sc2ccc(NC(=O)COc3ccc(Cl)cc3)cc21 | . | -20.7% | ? | . | .
CCNC(=S)Nc1ccc(N(c2ccccc2)C(C)C)cc1 | -44.1% | -2.8% | ? | 4.4% | -1.9%
COc1ccc(OC)c(C2CC(=O)Oc3c2c(=O)n(C)c2ccccc32)c1 (stereo not given) | . | 1.1% | 11.2% | . | .
CNC(=S)N(CCc1c(C)[nH]c2ccc(C)cc12)Cc1cccs1 | 11.2µM* | ? | ? | -3.7% | ?
O=C1CC(N2CCN(c3ccccn3)CC2)C(=O)N1CC(c1ccccc1)c1ccccc1 (stereo not given) | 1.2% | 0.0% | 12.6µM* | -1.1% | -4.3%
C=CCN(C)NC(=O)Nc1ccccc1 | 20.2% | -20.5% | -13.0% | 1.3% | -0.1%
COc1ccc(NC(=S)NC2CC3CCC2C3)c(OC)c1 (stereo not given) | 5.01µM* | ? | ? | 7.0% | 11.2µM*
Cc1ccc(NC(=O)c2ccc(S(=O)(=O)N3CCCCCC3)cc2)nc1 | . | 3.2% | ? | 3.8% | .
O=[N+]([O-])c1cccc(-c2ccc(/C=N/NC(=S)Nc3cccc(F)c3)o2)c1 | 0.891µM* | 13.0% | -13.8% | 10.3% | 7.08µM*
COc1cccc(NC2c3ccccc3C(=O)N2Cc2ccccc2Cl)c1 (stereo not given) | -4.1% | -3.4% | ? | 7.9% | -2.9%
Cc1ccc(S(=O)(=O)N2CCCCC2)cc1C(=O)N(CCc1ccccc1)Cc1ccccc1 | . | 10.3% | 4.47µM* | -5.8% | .
Cc1nnc(NC(=O)c2sc3ccccc3c2Cl)s1 | ? | 7.9% | ? | -14.5% | 8.91µM*
O=C(Nc1cc(-c2ccc(F)c(F)c2)no1)c1ccccc1F | . | -13.3% | 7.9% | . | .
Cc1cc(=O)[nH]c(SCC(=O)c2ccc(C(C)C)cc2)n1 | 1.12µM* | -6.4% | 0.0% | 0.9% | ?
Cc1ccccc1OCC(O)CN1CCN(CCN2C(=O)c3cccc4cccc(c34)C2=O)CC1 (stereo not given) | -9.6% | ? | -9.9% | -6.7% | -20.2%
Cc1c(-c2nnc(SCC(=O)Nc3ccc(Br)cc3)o2)nnn1-c1ccc(F)cc1 | . | -5.2% | 4.3% | 0.5% | .
Cc1ccc(S(=O)(=O)NCC(NCc2ccc(F)cc2)c2ccccc2)cc1 (stereo not given) | . | 12.4% | 11.2µM* | -3.1% | .
Cc1cc(C)cc(-n2c(C)cc(/C=N/NC(=O)CSc3ncccn3)c2C)c1 | ? | -12.1% | ? | -20.9% | -14.1%
COc1ccc(CNc2ccnc(-c3ccc(N(C)C)cc3)n2)c(OC)c1 | 28.0% | . | . | . | 3.4%
COc1ccccc1OCC(=O)NCCS(=O)(=O)N1CCN(c2ccccc2OC)CC1 | . | 6.7% | -3.0% | . | .
COc1cc(OC)cc(-c2c(-c3ccc(F)cc3)c3cc(Br)ccc3n2C)c1 | . | -20.6% | 7.94µM* | -3.5% | .
Cc1nn(S(=O)(=O)c2ccc(C(C)(C)C)cc2)c(C)c1S(=O)(=O)N1CCCCCC1 | . | 4.6% | 2.6% | -8.6% | .
COc1ccc(Oc2ncc3nc(-c4cc(F)cc(F)c4)c(=O)n(C[C@H]4CCCO4)c3n2)cc1 | 19.2% | . | . | . | -1.5%
Cc1ccc(NC(=O)C2CCCN2S(=O)(=O)c2ccc3c(c2)C(C)(C)C(=O)N3C)cc1 (stereo not given) | . | 2.1% | 0.6% | . | .
SMILES | RORg inh | HEK293 tox | GLP1R inv ag | GLP-1R agonist | Gal4-VP16 FLuc
CCCn1c(-c2ccc(F)cc2)nc2c(NCCN(C(C)C)C(C)C)nc(C)nc21 | -29.5% | . | . | . | -5.7%
CCCCC1NC(=S)N(C2CCCCC2)C1=O (stereo not given) | 12.6µM* | -10.3% | ? | 2.3% | ?
Cc1cc(CNC(=O)[C@]2(C(F)(F)F)C[C@H](CCC3CCCCC3)CCCO2)nn1C | -13.0% | . | . | . | 2.7%
CCCN(Cc1ccccc1)C(=S)Nc1cccc(C(F)(F)F)c1 | -35.0%[10 µM] | -24.2% | ? | 10.2% | ?
CC(C)c1ccc(/C=N\NC(=O)c2ccc(Cn3cccn3)o2)cc1 | -32.7% | -0.6% | -35.9% | -5.8% | ?
CC(C)NC(=O)N1CC[C@@]2(CCCN(C(=O)c3csnn3)C2)C1 | -3.8% | . | . | . | -1.7%
Clc1ccc(SCCCCN2CCNCC2)cc1 | 11.7% | -19.1% | 1.78µM* | 0.1% | -7.1%
CCOC(=O)C(Cc1c[nH]c2ccccc12)NC(=O)c1ccccc1Br (stereo not given) | 8.91µM* | 7.6% | -17.4% | 2.8% | ?
Cc1ccc(C(=O)N2CCc3cc4c(cc3C2C)OCCCO4)cc1 (stereo not given) | 1.9% | -20.7% | 11.2µM* | -1.1% | -1.4%
CCc1nnc(NC(=O)c2ccc(Cl)c(S(=O)(=O)N3CCc4ccccc43)c2)s1 | 20µM* | -12.4% | -18.1% | -14.7% | ?
CSc1nsc(NC(=O)Cc2ccccc2)n1 | ? | -2.1% | 32.6% | 0.6% | 7.08µM*
COc1cc(/C=N/NC(=S)Nc2cccc(Cl)c2C)ccc1OCC(=O)N1CC(C)OC(C)C1 (stereo not given) | 1.58µM* | ? | ? | -4.8% | 2.51µM*
C=C1c2cccc(C(F)(F)F)c2O[C@H](C(=O)OCC)[C@@H]1CCCCCC | 3.4% | . | . | . | 5.8%
COC(=O)C1=C(C(=O)OC)SC2(S1)C(C(=O)OC)=C(C(=O)OC)SC1=C2c2cccc(C)c2NC1(C)C | 5.62µM* | -25.1% | ? | 1.3% | ?
COc1cccc(NC(=O)CN(C)C(=O)C23CC4CC(CC(Cl)(C4)C2)C3)c1 | . | -13.7% | 7.94µM* | 2.2% | .
COc1ccccc1CN1CCC2(CC1)CCN(S(=O)(=O)c1ccccc1)CC2 | 0.4% | . | . | . | 9.7%
Cc1ccc(C)c(NC(=O)c2nc(S(=O)(=O)Cc3ccc(F)cc3)ncc2Cl)c1 | . | -12.2% | 8.3% | . | .
CC(C)c1nc2sc3c(=S)nc[nH]c3c2c2c1CCC2 | 3.16µM* | -6.7% | 22.9% | 1.7% | ?
COc1ccc2c(c1)-c1nc(NC(=O)c3cccs3)sc1CC2 | 8.91µM* | 2.8% | ? | 3.6% | ?
COc1ccc(N2C(=O)CC(Sc3nnnn3-c3ccc(F)cc3)C2=O)cc1 (stereo not given) | 11.2µM* | ? | ? | 0.6% | -15.5%[10 µM]
CCc1cc(C(=O)Cc2ccc(F)cc2)c(O)cc1O | 9.9% | 4.9% | ? | 16.7% | ?
C/C=C/C=C/C(=O)Nc1nccs1 | 10µM* | 1.7%[1.53 µM] | 43.7% | -7.8% | 5.62µM*
Cn1cccc1-c1cc(C(=O)N/N=C/c2cc(Br)ccc2O)[nH]n1 | 7.08µM* | -14.0% | ? | -4.3% | 10µM*
CCn1c(-c2cc(Cl)ccc2OC)n[nH]c1=S | 6.31µM* | 6.2% | 6.4% | -20.0% | ?
CCN(c1cccc(C)c1)S(=O)(=O)c1nnc(NC(=O)C2CCCCC2)s1 | . | 1.8% | 4.6% | . | .
